High-throughput results deposited in PubChem by The Scripps Research Institute Molecular Screening Center.
This is a sample that favours compounds with a hit; in the whole collection about 3.3% have one here.
TLR9-MyD88 block: inhibitors of human TLR9-MyD88 binding | AID 504734 | Q9NR96+Q99836 | inhibition, % at 4.98 µM | CHO BLA complementation TLR9-MyD88, CCF4 FRET ratio | 0.21% of 340,000 active;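 active = inhibition above the mean over all tested compounds plus 3 SD, cut at about 21% in these data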;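 note: 0% = DMSO only wells and 100% = clavulanate BLA inhibitor control wells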
NOD2 RIPK2 PPI: blocks binding of human NOD2 to RIPK2. 0.38% of 360,000 active. inhibition, % at 4.98 µM. CHO BLA complementation NOD2-RIPK2, CCF4 ratio. AID 624267. O43353; in the data active = inhibition above about 21%;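 note: 0% = vehicle only and 100% = reference blocker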
rCAG binder: binds r(CAG) RNA repeats | r(CAG) RNA repeat, TO-PRO-1 dye displacement fluorescence | inhibition, % at 3 µM | 1.3% of 370,000 active;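 active = inhibition above the plate cutoff, the mean of all test compounds on that plate plus 3 SD, cut at about 35% in these data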;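 note: 0% = DMSO alone and 100% = 100 µM mitoxantrone as full dye displacement; higher means more dye released from RNA so lower well fluorescence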
ABHD5-PLIN5 inh: inhibitors of human ABHD5-perilipin-5 interaction; Split G. princeps luciferase complementation, luminescence, 4 h; inhibition, % at 4 µM; Q00G26+Q8WTS1; AID 602281; 0.78% of 360,000 active;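 active = inhibition above the mean inhibition across every tested compound plus 3 SD, cut at about 22% in these data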;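 note: 0% = DMSO only wells and the 100% control is not disclosed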
TLR4-MyD88 BLA: TLR4-MyD88 interaction inhibition in cells | O00206+Q99836 | HeLa CL3-4 TLR4/MyD88 BLA complementation, FRET ratio | inhibition, % at 8.4 µM | 0.18% of 200,000 active; in the data active = inhibition above about 25%;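 note: 0% = vehicle and 100% = reference inhibitor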
PRMT1 inh: PRMT1 (human) inhibition, primary screen. 1.3% of 370,000 active. inhibition, % at 2.79 µM. recombinant PRMT1, activity-based probe fluorescence polarization. Q99873;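 active = inhibition above about 21% made by adding two undisclosed values, limit read from the data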
PRMT1 confirm: PRMT1 (human) inhibition, FP confirmation | shares compounds with PRMT1 inh | recombinant His-PRMT1, activity-based probe fluorescence polarization | inhibition, % at 2.79 µM | 42% of 3,300 active | AID 687036;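 active = mean inhibition across replicates above the hit cutoff derived for the earlier primary screen, cut at about 22% in these data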
* marks the source's active call; other numbers are inactive results; x = not tested or not shown.

SMILES | TLR9-MyD88 block | NOD2 RIPK2 PPI | rCAG binder | ABHD5-PLIN5 inh | TLR4-MyD88 BLA | PRMT1 inh | PRMT1 confirm
CC[C@H](C)/C=C(C)/C=C/c1cc2c(cn1)C(=O)[C@@](C)(OC(C)=O)C(O)=C2Cl | x | -16.7 | 27.9 | 3.9 | x | 8.9 | x
CCc1ccc(CN2CCCC(C(=O)Nc3ccc(-c4cscn4)cc3)C2)o1 (stereo not given) | -5.7 | -12.4 | -3.1 | 1.4 | x | -0.2 | x
Cc1ccc(C)c(-n2c3nc(=O)[nH]c(=O)c-3cc3cc([N+](=O)[O-])ccc32)c1 | 1.4 | 12.2 | 1.7 | 16.1 | 20.2 | 26.4* | 5.5
COc1ccc(NC(=O)C(C2CC2)n2c(=O)c(-c3ccccc3)nc3ccccc32)cc1 (stereo not given) | x | -3.5 | 6.4 | -1.7 | x | -8.2 | x
O=C(/C=C\c1ccccc1[N+](=O)[O-])Nc1ccccc1 | 4.0 | 2.7 | 0.5 | 0.5 | -1.6 | 6.2 | x
CCOc1ccc(N2C(=O)CC(N)C2=O)cc1 (stereo not given) | 1.2 | -6.2 | 0.1 | 6.6 | -6.2 | 75.7* | 51.0*
CCc1nc(N)c(C#N)c(-c2ccc(O)c(OC)c2)c1C | -8.1 | -0.9 | -4.2 | 1.6 | 9.4 | 0.6 | x
CN1C(=O)/C(=C\c2cccc(OCc3ccccc3)c2)SC1=S | -2.0 | 5.1 | 1.6 | -2.3 | x | 3.8 | x
O=C(O)c1ccccc1C(=O)c1cccc2ccccc12 | -11.9 | 1.3 | 4.5 | -0.9 | x | -4.2 | x
COc1ccc(CCn2cnn3c(=O)c4ccccc4nc3c2=O)cc1OC | x | x | 0.9 | x | x | -3.7 | x
Cc1ccc2c(c1)CCCN2CC(=O)N(C)c1c(N)n(Cc2ccccc2)c(=O)[nH]c1=O | -6.2 | -0.5 | 2.7 | 9.5 | x | 32.9* | 3.3
COc1cc(OC)c(OC)cc1CNC(=O)CCN1C(=O)c2cccc([N+](=O)[O-])c2C1=O | -6.7 | 3.4 | 2.4 | 2.2 | x | -6.3 | x
O=C(CSc1nc2c(sc3ccccc32)c(=O)n1CCCN1CCCC1)NCc1ccco1 | 2.0 | -10.0 | 1.9 | -0.9 | -5.1 | 27.0* | 10.5
COc1ccc(NS(=O)(=O)c2ccc(F)c(Cl)c2)cn1 | -4.2 | -4.5 | -31.9 | 1.1 | x | 36.9* | 8.3
CCCOc1ccc(N2C(=O)CC(SCC(N)C(=O)OCC)C2=O)cc1 (stereo not given) | 7.7 | -6.1 | -4.6 | -2.5 | x | 27.1* | 23.4*
CCCOc1ccc(N2C(=O)CC(N3CCCC(C(=O)N4CCCC4)C3)C2=O)cc1 (stereo not given) | -10.9 | 1.6 | 1.2 | 4.0 | -10.9 | 39.0* | 6.5
CCCCCCCCNS(=O)(=O)CCNC1CC1 | -4.8 | -9.4 | -1.4 | -3.0 | x | -3.8 | x
Cc1nnc(N2C(=O)C(O)=C(C(=O)c3ccco3)C2c2ccc(F)cc2)s1 (stereo not given) | -0.7 | 7.7 | 1.8 | -7.0 | -8.1 | 40.0* | 1.7
COc1ccc(Cl)cc1NC(=O)NNC(=O)C(=O)Nc1ccc(F)cc1 | -2.6 | -8.3 | 3.5 | 17.7 | x | -3.6 | x
CCc1c(O)nc(SCC(=O)Nc2cc(C)on2)n(-c2ccccc2)c1=O | -6.7 | -7.2 | 2.4 | 0.1 | x | 53.1* | 23.7*
COc1ccc(C=C2NC(=S)NC2=O)cc1 | 3.2 | -7.4 | 1.1 | -6.4 | x | 1.3 | x
O=C(NCc1ccncc1)C1Cc2c(-c3ccc4c(c3)OCO4)ccnc2O1 (stereo not given) | x | -2.3 | -1.2 | -0.2 | x | 39.9* | 11.5
CSc1ccc(/C=N/NC(=O)CNc2ccc3ccccc3c2)cc1 | -14.4 | 0.1 | 16.4 | 1.0 | -15.9 | 28.8* | 11.3
CCc1cc2c(-c3ccccc3)cc(=O)oc2cc1OC(C)C(C)=O (stereo not given) | 1.7 | 8.0 | -7.1 | -4.6 | x | -1.1 | x
Cc1ccc(NC(=O)CC2C(=O)OCC3CCCCN32)cc1Cl (stereo not given) | -3.5 | -10.0 | 2.0 | 0.0 | -9.5 | 13.9 | x
SMILES | TLR9-MyD88 block | NOD2 RIPK2 PPI | rCAG binder | ABHD5-PLIN5 inh | TLR4-MyD88 BLA | PRMT1 inh | PRMT1 confirm
CSCC[C@H](NC(=O)OC(C)(C)C)C(=O)N1CCC(C(=O)N[C@@H](C)C(=O)NC(C)c2ccccc2)CC1 (stereo not given in full) | -10.5 | 3.9 | -35.1 | -0.6 | x | -6.0 | x
Cc1ccccc1CN1[C@@H](C)[C@H](c2ccccc2)Oc2cccc(NCCc3ccccc3)c2S1(=O)=O | x | x | 4.4 | x | x | -2.4 | x
COc1ccccc1NC(=O)CSc1nccc(-c2ccco2)n1 | -10.2 | -5.8 | 18.7 | -2.9 | x | 31.6* | 6.6
O=C(C1CCCN(C2CC(=O)N(c3ccc(Cl)cc3)C2=O)C1)N1CCCC1 (stereo not given) | -11.8 | -9.7 | -7.7 | 8.4 | x | 29.6* | 3.0
O=C(OC1CCOC1=O)c1ccc2ncsc2c1 (stereo not given) | -3.0 | -1.9 | 6.4 | -3.7 | 2.8 | 39.4* | 2.0
COc1ccc(NC(=O)Cn2ncc(Cl)c(Cl)c2=O)cc1S(=O)(=O)N1CCOCC1 | -3.7 | -16.5 | 20.7 | 14.2 | 0.1 | 8.6 | x
COc1ccc(CNCc2ccc(C(F)(F)F)cc2)cc1OC | -18.6 | 2.7 | -4.9 | -2.5 | x | 1.5 | x
CC1CCCC(C)N1c1ccc(S(=O)(=O)N2CCOCC2)cc1Cl (stereo not given) | 4.7 | -0.8 | -3.0 | -1.9 | x | 2.3 | x
CCCSC1=C(C#N)C(c2cccs2)C(C(=O)Nc2ccccc2)=C(C)N1 (stereo not given) | 4.0 | 4.0 | 8.4 | -0.3 | -18.1 | -0.4 | x
O=C(COC(=O)COc1ccccc1)Nc1ncc([N+](=O)[O-])s1 | -1.6 | -0.2 | 33.9 | -24.6 | x | 40.5* | 15.0
O=C(O)C(Cc1ccccc1)N1C(=O)/C(=C/c2cccnc2)SC1=S (stereo not given) | 1.1 | 0.9 | 15.8 | -7.5 | x | 26.2* | 4.5
Nc1nc(SCC(=O)Nc2cccc([N+](=O)[O-])c2)n[nH]1 | 2.4 | -12.8 | 1.7 | 1.2 | x | -3.0 | x
COc1ccc(N2C(=O)CC(N3CCCCC3)C2=O)cc1 (stereo not given) | -0.9 | -0.2 | -1.3 | 13.8 | -11.9 | 80.0* | -0.1
CCC1Cc2c(nc(N)c3c(N)nc(N4CCOCC4)c(C#N)c23)O1 (stereo not given) | -8.5 | -10.4 | 5.2 | 0.1 | -14.7 | 0.6 | x
CCN(CC)c1ccc(NC(=O)c2cccc(C)c2)cc1S(=O)(=O)Nc1ccccc1OC | 4.2 | -3.0 | 14.3 | -3.3 | -6.5 | 33.6* | 4.5
CC(=O)c1cccc(NC(=O)CNC(=O)c2sc3ccccc3c2Cl)c1 | 1.3 | -1.1 | 5.9 | 2.2 | x | 1.4 | x
O=C1CNC(=S)N1C(CO)c1ccccc1 (stereo not given) | -7.1 | -5.7 | 2.4 | -5.0 | x | 0.1 | x
COc1ccc(N2C(=O)CC(N3CCCC4CCCCC43)C2=O)cc1 (stereo not given) | -1.0 | -11.3 | 0.9 | 8.3 | 1.5 | 52.5* | 3.2
COC(=O)C1CN(Cc2ccc(C)cc2)CCS(=O)(=O)N1Cc1cn(Cc2ccc(F)cc2)nn1 (stereo not given) | x | x | 1.4 | x | x | -2.1 | x
N#CCCN(C(=O)COC(=O)c1ccc(S(=O)(=O)Nc2ccccc2)cc1)c1ccccc1 | 5.4 | -13.1 | 3.6 | -0.6 | -1.6 | 0.6 | x
CCCOc1ccc(N2C(=O)CC(SC(=NCC)NCC)C2=O)cc1 (stereo not given) | 0.1 | 1.6 | -0.1 | 1.8 | -13.5 | 1.2 | x
